Bioassay records (PubChem BioAssay)
Only some compounds are listed: those with a hit (about 1.5% of all), similar ones and a draw of the others.
AID504770 = growth inhibition of E. coli YBA685, primary screen, V. cholerae RctB inhibitors; E. coli YBA685 rctB-dependent plasmid, OD600 growth, 3 h; active compounds read low; z-score (no concentration beside the values); 130,000 tested, 0.27% active; in the data active means z-score below about -2, passing the limit was not always enough
Mtb MbtI inh = MbtI salicylate synthase inhibitors, primary screen, biochemical, fluorescence intensity; P9WFX0; purified MbtI enzyme, fluorescence intensity read-out; inhibition, % (concentration not given with the values); 100,000 tested, 0.89% active; AID 493033, 2011; in the data active means inhibition mostly above about 56%, no sharp cut-off; inactive means mostly below about 77%
Target sequence (P9WFX0 whole entry, looked up): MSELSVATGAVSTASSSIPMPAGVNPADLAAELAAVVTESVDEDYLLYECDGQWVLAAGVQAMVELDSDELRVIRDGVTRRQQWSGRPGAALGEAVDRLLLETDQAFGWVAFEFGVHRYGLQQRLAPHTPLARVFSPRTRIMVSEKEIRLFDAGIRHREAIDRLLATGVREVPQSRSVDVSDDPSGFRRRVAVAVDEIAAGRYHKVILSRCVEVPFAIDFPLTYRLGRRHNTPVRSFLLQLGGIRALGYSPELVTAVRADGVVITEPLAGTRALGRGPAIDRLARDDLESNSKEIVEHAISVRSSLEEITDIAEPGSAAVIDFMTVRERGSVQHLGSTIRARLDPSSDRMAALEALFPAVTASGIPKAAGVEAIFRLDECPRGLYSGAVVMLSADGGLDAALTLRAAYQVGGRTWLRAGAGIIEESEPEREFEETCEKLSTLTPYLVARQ
PV pol inh = poliovirus RdRp elongation inhibitors, primary screen, biochemical, fluorescence polarization, total intensity. 150,000 tested, 0.66% active. % elongation, % (compound at 16.7 µg/mL). poliovirus polymerase elongation; active compounds read low; in the data active means % elongation below about 90%
MenB inh = M. tuberculosis MenB inhibitors, primary screen, biochemical, absorbance; AID 540299, 2011; 1,4-dihydroxy-2-naphthoyl-CoA synthase (Mycobacterium tuberculosis (strain ATCC 25618 / …; MenB enzyme assay, absorbance read-out; inhibition, % (no concentration beside the values); 100,000 tested, 0.43% active; in the data active means inhibition above about 21%, passing the limit was not always enough
An asterisk follows results filed as active; i = inactive; x = no result shown.

SMILES	AID504770	Mtb MbtI inh	PV pol inh	MenB inh
O=S(=O)(CS(=O)(=O)Sc1ccc(Cl)cc1)Sc1ccc(Cl)cc1	-3.5*	49	99	-1
O=C(Nc1ncnc2sc3c(c12)CCC3)c1ccccc1	-0.45	x	x	x
CCOC(=O)c1c(-c2ccccc2)csc1NC(=O)c1cc(-c2ccc(Br)cc2)on1	x	x	78*	x
Cc1cc(C)c2c(/N=N/N3CCCCCC3)[nH]nc2n1	-4*	1	101	-21
COc1cccc(Oc2ccc(C(F)(F)F)cc2Nc2nc3ccccc3o2)c1	0	-36	81*	-109
O=C1c2ccccc2-c2nc3ccccc3nc21	-0.4	5	100	12
CC(C)(C)N1COc2ccc3c(-c4ccccc4)cc(=O)oc3c2C1	-1.6	31	103	-41
COc1ccc(Cl)cc1-n1nnc(-c2nc(-c3ccccc3)no2)c1C	x	x	102	x
Nc1ccc(Oc2ccccc2)cc1	0.6	0	102	-39
Cc1cc(=O)[nH]c2[nH]n(-c3ccccc3)c(=O)c12	-0.8	x	103	-2
O=C(NCCN1CCOCC1)c1nc(-c2ccc(Cl)cc2)n2c1CCCCC2	-2.6*	4	103	-12
CCOC(=O)CN1CSC2=C(C#N)C(c3ccc(OC)cc3)CC(=O)N2C1 (configuration not stated)	0.55	80	102	6
O=C(/C=C/c1ccccc1)ON1C(=O)CCC1=O	0.65	x	35*	-14
Cc1ccccc1N1C(=O)C=CC1=O	0.9	100*	100	-18
CCn1c(=S)[nH]c2ccccc21	-0.6	36	100	-26
CC(=O)C1=C(c2ccc(Cl)c(Cl)c2)N(C(C)=O)n2c(C)nnc2S1	x	x	89	x
CC(C)(C)OC(=O)NCc1cccs1	0.95	6	102	33*
Clc1ccc(CSc2ncccn2)cc1	-0.8	20	103	-1
CC(C)Cc1cc(C(=O)O)nc(=O)[nH]1	1.4	8	99	38*
Cc1ccccc1OCCn1cc(/C=C(\C#N)C(=O)NC2CC2)c2ccccc21	0.1	-14	105	-143
CC1CCCCN1C(=O)COC(=O)c1ccc2[nH]c3c(c2c1)CCCC3 (configuration not stated)	0	-194	106	-1
Cc1cc(=O)oc2cc(OCc3ccc4c(c3)OCO4)ccc12	-0.05	-2	99	1
O=C1c2ccccc2-c2n[nH]c(=S)nc21	-2.6*	27	76*	i
CCN1CCN(CCCNC(=O)c2cc3c(=O)n(C)c4ccccc4c3s2)CC1	x	x	74*	x
CCn1c(CCC(=O)N2CCN(c3ccccn3)CC2)nc2cc(S(N)(=O)=O)ccc21	0.05	103	55*	-1
SMILES	AID504770	Mtb MbtI inh	PV pol inh	MenB inh
CCc1ccc(NC(=O)C(C)n2nnc3sc(-c4ccccc4)cc3c2=O)cc1 (configuration not stated)	x	x	79*	x
O=C1CSCC(=O)N1c1ccc2c(c1)OCO2	-0.3	x	x	x
CCOC(=O)CCSc1n[nH]c(=S)s1	0.3	85*	103	-22
Cn1c(=O)[nH]c2nnc(-c3ccccn3)nc2c1=O	0.95	13	89*	-52
O=c1c2ccccc2n2c(=S)[nH]nc2n1-c1ccccc1	-0.85	94*	89*	-26
CSC1=C(C#N)C2(CCCC2)C(C#N)C(=O)N1 (configuration not stated)	-0.05	-12	105	x
O=C(N=Nc1c(O)[nH]c2cc3c(cc12)OCCCO3)C1CCCCC1	-0.75	3	99	-5
O=C(COc1ccccc1)Nc1sc2c(c1C(=O)Nc1ccccc1Cl)CCCCC2	x	x	102	x
CC12COC3(C(=O)N4CCCCC4)CC1CCC32C (configuration not stated)	-0.15	0	101	x
O=C1C=CC(=O)C(Sc2nnnn2-c2ccccc2)=C1	-0.7	102*	99	-3
O=C1C=CC(=NS(=O)(=O)c2cccs2)C=C1	-1.2	x	x	x
COc1ccc(C(c2ccc3cccnc3c2O)N2CCOCC2)cc1 (configuration not stated)	0.2	98*	102	-64
CCOC(=O)C1=C(CN2CCC(C)CC2)NC(=O)NC1c1cccs1 (configuration not stated)	-0.15	-6	101	6
CCOC(=O)c1nn(-c2ccc(OC)cc2)c(=O)c(C#N)c1C	-0.75	-12	x	x
O=C(O)CCCN1C(=O)/C(=C/c2ccc(Cl)cc2)SC1=S	0.3	x	x	x
C=CCn1c(N)nc2c1c(=O)n(C)c(=O)n2C	-0.6	-5	101	49*
S=c1nc(Cc2ccccc2)[nH][nH]1	-0.35	x	96	19
O=C(O)c1ccc2c(c1)NC(=O)C(CSCc1ccccc1Cl)N2 (configuration not stated)	-0.45	x	x	x
CN1C(=O)S/C(=C/c2ccc(-c3ccc(C(=O)O)c(Cl)c3)o2)C1=O	-0.7	-30	100	-48
